CHRM1 antagonist: human M1 muscarinic receptor antagonists, primary screen, CHO-K1 cells, Fluo-8 calcium fluorescence, 1536-well | Muscarinic acetylcholine receptor M1 (Homo sapiens), P11229 | 1.3% of 360,000 active | CHO-K1 hM1, ACh EC80 antagonist | inhibition, % at 3 µM;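 active = percent inhibition above its own plate's cutoff, namely the mean of that plate's compound wells plus 3 SD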;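 also: peak over basal fluorescence ratio during 140 s after agonist addition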
Target sequence (P11229 whole entry, looked up): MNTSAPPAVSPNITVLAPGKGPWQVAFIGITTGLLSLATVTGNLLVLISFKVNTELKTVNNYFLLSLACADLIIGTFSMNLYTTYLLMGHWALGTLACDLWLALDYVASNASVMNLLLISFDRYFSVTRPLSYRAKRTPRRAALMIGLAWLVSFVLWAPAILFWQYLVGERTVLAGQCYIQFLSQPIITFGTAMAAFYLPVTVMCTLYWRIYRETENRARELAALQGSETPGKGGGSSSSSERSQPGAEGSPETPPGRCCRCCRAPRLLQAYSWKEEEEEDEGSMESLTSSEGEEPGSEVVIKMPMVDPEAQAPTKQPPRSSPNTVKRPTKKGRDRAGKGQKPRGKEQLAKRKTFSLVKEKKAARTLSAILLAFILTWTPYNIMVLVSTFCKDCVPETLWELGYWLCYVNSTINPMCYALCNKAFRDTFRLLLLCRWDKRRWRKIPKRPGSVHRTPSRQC
CHO-K1 Ca antag: counter-screen for M1 antagonists: effect in parental CHO-K1 cells | 0.6% of 360,000 active | AID 602250 | ATP-induced calcium, Fluo-8 fluorescence | inhibition, % at 3 µM;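 active = inhibition above a per-plate cutoff, the plate's mean sample inhibition plus 3 SD, cut at about 24% in these data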
M1 ag parental: counter-screen for M1 agonists: effect in parental CHO-K1 cells; Fluo-8 calcium fluorescence; scaled to maximal ATP response, vehicle zero; activation, % at 3 µM; 0.48% of 360,000 active; AID 602248, 2012; in the data active = activation above about 15%;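 also: untransfected CHO-K1 host cells lacking M1 receptor as counterscreen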
CHO-K1 Ca PAM: nonselective calcium activators in parental CHO-K1 cells, primary screen, counter-screen for M1 PAM project, cell-based, Fluo-8 calcium fluorescence, full deck, 1536-well; activation, % at 3 µM; ATP EC20; 0% at ATP EC20, 100% at ATP max; 0.02% of 360,000 active; AID 602247, 2012;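 active = activation above the run cutoff, the mean activation of all test compounds plus 3 SD, cut at about 40% in these data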;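 also: peak over basal fluorescence ratio in a 140 s read after ATP addition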
CHRM1 agonist: human M1 muscarinic receptor agonists, primary screen, Fluo-8 calcium fluorescence, CHO-K1 cells, HTS | Muscarinic acetylcholine receptor M1 (Homo sapiens), P11229 | CHO-K1 hM1, agonist mode; 0% DMSO, 100% acetylcholine EC100 | activation, % at 3 µM | 0.33% of 360,000 active | AID 588814, 2011;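 active = activation above the run's mean compound activation plus 3 SD, cut at about 16% in these data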;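 also: peak over basal fluorescence ratio within a 140 s kinetic read after compound addition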
M1 PAM: human M1 muscarinic receptor positive allosteric modulators, primary screen, CHO-K1 cells, Fluo-8 calcium fluorescence, 1536-well | CHO-K1 hM1, ACh EC20; 0% = ACh EC20, 100% = maximal ACh | activation, % at 3 µM | 0.088% of 360,000 active | AID 588819, 2011; in the data active = activation above about 19%, passing the limit was not always enough
Of the large screens only hits and unclear results are named; the others gave an inactive call; ! = not confirmed by another sample. This is a sample that favours compounds with a hit; in the whole collection about 2.3% have one here.

Cn1c(=O)n(-c2cccc(Cl)c2)c(=O)c2c3c(sc21)COC(C)(C)C3	CHO-K1 Ca antag 30
COc1ccc(C(C(=O)NC(C)(C)C)N(CCC(C)C)C(=O)CCC(=O)Nc2cc(C)on2)cc1 (centres undefined)	M1 PAM 30
Cc1ccc(C(=O)N2CCC(C(=O)c3ccc(F)cc3)CC2)cc1	none
Cn1c(CCN2CCN(c3ccccn3)CC2)nc2cc(NS(=O)(=O)c3ccc(Cl)cc3)ccc21	CHRM1 antagonist 98
Cc1cccc(OC(=O)NCCOC(=O)N(O)c2ccc(Cl)cc2)c1	CHO-K1 Ca antag 24
COc1ccc(Oc2c(C)oc3c(CN(C)C)c(O)ccc3c2=O)cc1	CHRM1 antagonist 32
CN(C)CCC(=O)N1c2ccccc2Sc2ccc(C(F)(F)F)cc21	CHRM1 antagonist 99.0
COc1ccc(Nc2nnc(-c3ccc(O)cc3)c3ccccc23)cc1	CHRM1 antagonist 59
Cc1cc(C)nc(NC(=NCCc2c[nH]c3ccccc23)NC(=O)Nc2ccccc2)n1	CHRM1 antagonist 21
COc1ccc(-c2nc3ccccn3c2NCc2ccc3c(c2)OCO3)cc1	none
N=c1c2ccccc2nc2n1CCCCC2	CHO-K1 Ca antag 33.6
CCC(=O)c1ccc(OCC(=O)OCC(=O)Nc2ccc(C)c(S(=O)(=O)N3CCCCC3)c2)cc1	M1 ag parental 16
CN(C)CCCOC(=O)C1c2ccccc2Oc2ccccc21	CHRM1 antagonist 97
CCn1c2ccccc2c2nc3ccccc3nc21	none
CCOc1ccccc1C1C2C(=O)N(c3ccccc3)C(=O)C2ON1c1ccccc1 (centres undefined)	CHRM1 antagonist 28
CC(=O)Nc1ccc(Sc2ncccc2C(=O)Nc2ccc(OC(F)(F)F)cc2)cn1	CHRM1 antagonist 64, CHO-K1 Ca antag 59, M1 ag parental 53, CHRM1 agonist 66
N#Cc1cnn(CC2CCCCC2)c1N	CHO-K1 Ca antag 30
CCOc1ccc2oc(C(=O)NCC3CCCO3)c(C)c2c1 (centres undefined)	CHRM1 antagonist 25.1
C(=N\N1CCN(C(c2ccccc2)c2ccccc2)CC1)/c1ccc2c(c1)OCO2	CHO-K1 Ca antag 24
COc1ccc(C(=O)C2CCN(C(=S)NCCc3ccc(OC)c(OC)c3)CC2)cc1	M1 ag parental 18
COC(=O)c1ccccc1-n1cccc1C(=O)NP(=O)(N1CCOCC1)N1CCOCC1	none
CC(C)(C)Cc1c(-c2ccc(Cl)cc2)nc2ccc(Cl)cn12	CHRM1 antagonist 28
CCOC(=O)N1CCN(C(=O)c2ccc(OC(C)=O)cc2)CC1	none
c1ccc(-c2nn3c(C4CCCCC4)nnc3s2)cc1	CHO-K1 Ca antag 25
CCCc1cc(=O)[nH]c(SCC(=O)Nc2ncc(S(=O)(=O)c3ccc([N+](=O)[O-])cc3)s2)n1	none
O=C(Nc1ccc(N2CCOCC2)c(Cl)c1)c1ccc(Br)o1	CHRM1 antagonist 41
N#Cc1cccc(C=C(C(=O)c2ccccc2)c2ccccc2)c1	none (no result: CHRM1 antagonist, CHRM1 agonist, M1 PAM)
CCOc1ccccc1N(CC(=O)N1CCCCCC1)S(=O)(=O)c1ccc(C)cc1	none
CC(=O)OC1CCC2(C)C(CCC3C2CC(=O)C2(C)C3CC(C3CCCC3=O)C2C(C)=O)C1 (centres undefined)	none
COc1ccccc1/C=C/C(=O)OCC(=O)N1CCc2ccccc21	none
COc1c(C)cc(Br)cc1C(=O)NC(=S)NCc1ccco1	none
CCC1Sc2ccc(S(=O)(=O)Nc3ccc(OC)cc3)cc2NC1=O (centres undefined)	M1 ag parental 18.3
O=C(O)c1cccc(CN2C(=O)c3ccccc3C2=O)c1	none
Clc1ccccc1CN(Cc1ccccc1)c1ncnc2nc[nH]c12	none
CCOc1ccc(NC(=O)COc2ccc(C(=O)NCc3cccnc3)cc2OC)cc1	none
Cc1cc(C)c2sc(NC(=O)C3=COCCO3)nc2c1	none
NC(=S)N/N=C/c1ncc(C(F)(F)F)cc1Cl	none
C[N+]1(CCCOC(=O)C2(c3ccccc3)CCCC2)CCOCC1	CHRM1 antagonist 100
O=C(C(Cc1ccccc1)n1cccc1)N1CCCCC1 (centres undefined)	none
O=C(CN(C1CCCCC1)S(=O)(=O)c1ccc(Cl)cc1)N1CCOCC1	CHO-K1 Ca antag 27
O=C(NC(=S)N(CC1CCC1)CC1CCCO1)c1cccc([N+](=O)[O-])c1 (centres undefined)	none
Cc1ccc(Oc2ncnc(N)c2[N+](=O)[O-])cc1	none
O=C1CCCC2=C1C1(CCCC1)N=C(Nc1nc3cc(-c4ccccc4)ccc3o1)N2	none
Cc1ccc(S(=O)(=O)N2CCC(=O)N(CCO)CC2)cc1	none
CCN(CC)CCCOC(=O)C(c1ccccc1)c1ccccc1	CHRM1 antagonist 101
O=C(CSc1nc2ccccc2s1)N1c2ccccc2Sc2ccc(C(F)(F)F)cc21	none
Cc1ccsc1/C=N/NC(=O)c1nnn(-c2nonc2N)c1C(C)C	none
CC(Oc1cc(F)ccc1[N+](=O)[O-])C(=O)Nc1ccc(S(=O)(=O)N2CCCC2)cc1 (centres undefined)	CHRM1 antagonist 72.9
CN1CCN(NC(=O)c2cccc(Br)c2)CC1	none
COc1cccc(CNC(=O)c2ccccc2SCC(=O)N2CCCC2)c1	none
CC(C)(O)C#Cc1ccc(CN2CCN(C3CCCC3)C(CCO)C2)cc1 (centres undefined)	CHRM1 antagonist 52.6
COc1ccc(C(=O)Nc2nc3ccccc3s2)c(OC)c1	none
CN(C(=O)COC(=O)c1ccccc1SCC(=O)N1CCCC1)C1(C#N)CCCCC1	none
O=C(NNc1ccnc2cc(Cl)ccc12)C1CCCCC1	CHRM1 antagonist 32
Nc1c(C(=O)NCc2ccccc2)nnn1Cc1ccccc1	none
O=C(Nc1ccc(S(=O)(=O)N2CCCCC2)cc1)c1ccccc1Cl	none

Screening results as filed in PubChem BioAssay.
